In PubChem BioAssay (NCATS):
Records with an inconclusive call do not appear. Active and inactive are the calls of the source. Unless noted, calls follow the shape of the dose curve; as a rule, active = well fitted curve in either direction with a large enough effect (not every such curve was filed as active); inconclusive = small, poorly fitted or top-dose-only effect, or another doubt; inactive = flat fitted curve, though single readings scatter.

Tests used:
[1] = target: Lysosomal acid glucosylceramidase (Homo sapiens) (UniProt P04062); assay: Glucocerebrosidase-p2 (AID 348; in the data active = potency below about 10 µM; also: potency is read from the fitted curve at half-maximal effect); details: purified GBA, blue fluorogenic substrate, 40 min
Method in brief: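 Normal human glucocerebrosidase (0.2 nM) with blue fluorogenic substrate (80 uM final) in citrate/phosphate pH 5.9 with 10mM sodium taurocholate, 0.01% tween-20; 40 min RT, NaOH/glycine stop; fluorescence Ex 365/Em 440; AC50 from a titration from 0.6 nM upwards.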

[2] = AP1 Signaling Pathway (AID 357); details: ME-180 AP-1-bla reporter, EGF-induced, beta-lactamase ratio, 5 h; at 7.69 µM (top of the series) unless noted;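 also: ME-180 reporter cells stimulated with EGF at its EC50 level; % is scaled to controls: 0 for no effect and ±100 for the full control effect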
Method in brief: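 Beta-lactamase reporter under AP-1 response element, ME-180 background. Stimulus: EC50 EGF. Compound exposure 5 h, 37 °C. Detection: CCF4, 2.5 h RT, 460/530 nm. Values: AC50 from titration.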

[3] = target: Cytochrome P450 1A2 (Homo sapiens) (UniProt P05177); assay: p450-cyp1a2 (AID 410; calls by dose curve; also: potency is read from the fitted curve at half-maximal effect;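 as to activity change, negative = inhibition: -100% = full effect of reference inhibitor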); details: recombinant CYP1A2, luciferin-ME demethylation, luminescence; series mostly up to 11.4 µM
Method in brief: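 Luminescent demethylation readout: Luciferin-ME (100uM, equal to Km) turned over by 20nM CYP1A2 for 60 min at room temperature after NADPH regeneration addition, following 10 min compound preincubation. Normalization used 57 uM furafylline as full inhibition.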

[4] = NFAT Signaling Pathway (AID 444); details: Jurkat NFAT-bla M1, carbachol, beta-lactamase ratio, 5 h; at 7.69 µM (top of the series) unless noted;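 also: carbachol stimulus at about its EC50 of 1 µM final; % is scaled to controls: 0 for no effect and ±100 for the full control effect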
Method in brief: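 Jurkat cells carrying an NFAT-driven β-lactamase reporter and co-transfected muscarinic M1 receptor were treated with compound plus carbachol (1 uM final, an EC50 level) for 5 h at 37 °C. CCF4 loading followed for 1 h at RT; 460/530 nm ratio gave %activity.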

[5] = Stat Signaling Pathway (AID 446); details: ME-180 (cervical carcinoma) SIE beta-lactamase reporter, IL-6 stimulated, 5 h; at 7.69 µM (top of the series) unless noted;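 also: ME-180 cervical cancer cells given 40 pM IL-6 alongside compound; SIE-controlled beta-lactamase reporter measured as 460/530 nm FRET emission ratio; % is scaled to controls: 0 for no effect and ±100 for the full control effect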
Method in brief: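 Emission at 460 and 530 nm (excitation 405 nm) reports SIE-controlled beta-lactamase in ME-180 cells. Cells received compound with 40 pM IL-6 for 5 hrs at 37 C; data scaled between 300 pM IL-6 and 125 nM JAK-inhibitor controls.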

[6] = target: Glucocorticoid receptor (Homo sapiens) (UniProt P04150); assay: GR-GFP Redistribution (AID 450;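 active = compounds whose dose series gives a full or clear partial fitted curve of increased nuclear translocation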; also: potency is read from the fitted curve at half-maximal effect); details: U2OS GR-GFP nuclear translocation, laser cytometry, 2 h
[7] = target: Glucocorticoid receptor (Homo sapiens) (UniProt P04150); assay: GR-EFC Redistribution (AID 451; calls by dose curve; also: potency is read from the fitted curve at half-maximal effect); details: CHO-K1 GR-EFC translocation, beta-gal luminescence, 2 h
Method in brief: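 CHO-K1 cells stably expressing nuclear-localized β-gal enzyme acceptor and GR fused C-terminally to the enzyme donor fragment; ligand-driven nuclear translocation restores β-gal by complementation. Compounds titrated up to 46 uM final, 2 h at 37 °C; luminescence read.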

[8] = target: Mitogen-activated protein kinase 10 (Mus musculus) (UniProt Q61831); assay: JNK3 AlphaScreen Assay (AID 530); details: JNK3 lysate, c-Jun phosphorylation; series mostly up to 11.4 µM;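 also: kinase came from lysate of stimulated human HepG2 cells; signal reports phosphorylation of biotinylated GST-cJun 1-79 at Ser73 with 10 µM ATP; % is scaled to controls: 0 for no effect and ±100 for the full control effect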
Method in brief: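 Phosphorylation of biotinylated GST-cJun(1-79) at Ser73 is measured by AlphaScreen proximity luminescence. Enzyme is JNK3 in HepG2 lysates activated with interleukin-1beta and tumor necrosis factor alpha; ATP is 10 uM final.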

[9] = target: 3',5'-cyclic-AMP phosphodiesterase 4B (Homo sapiens) (UniProt Q07343); assay: qHTS Assay for Inhibitors of PDE-IV (AID 607; active = well fitted activation curve with a large enough effect in the main read-out, with a control signal flat, not every such curve was filed as active; also: % of control where 0% means no effect); details: HEK293 ACTOne CNG channel cells, membrane potential fluorescence; series mostly up to 22.9 µM
Method in brief: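 The readout is membrane depolarisation from a cAMP-sensing CNG channel, detected with a potential dye at ex 535/em 590. Cells were HEK293-derived (endogenous PDE-IV) at 1000 cells/well, titrated up to 22.9 uM final.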

[10] = target: Cytochrome P450 2C19 (Homo sapiens) (UniProt P33261); assay: qHTS Assay for Inhibitors and Substrates of Cytochrome P450 2C19 (AID 899; active = well fitted inhibition curve with a large enough effect; also: nearly all actives have a fitted effect of over 60% in size; also: potency is read from the fitted curve at half-maximal effect); details: recombinant CYP2C19, luciferin-H EGE luminescence; series mostly up to 11.4 µM
Method in brief: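 NADPH-dependent conversion of Luciferin-H EGE (10uM, at KM) by 5nM enzyme in 50mM KPO4, 60 min at 37C following 10 min compound preincubation. Stopped with luciferin detection buffer; luminescence read after 20 min.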

[11] = target: Cytochrome P450 2D6 (Homo sapiens) (UniProt P10635); assay: qHTS Assay for Inhibitors and Substrates of Cytochrome P450 2D6 (AID 891; active = well fitted inhibition curve with a large enough effect; also: nearly all actives have a fitted effect of over 60% in size; also: potency is read from the fitted curve at half-maximal effect); details: recombinant CYP2D6, luciferin-ME EGE luminescence; series mostly up to 11.4 µM
Method in brief: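 Luminescent read-out of luciferin formed by 5 nM human CYP2D6 demethylating 30 uM Luciferin-ME EGE (Km level) over 60 min at room temperature after NADPH regeneration addition. Data normalized to full inhibition by 1.43 uM quinidine.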

Chain of Lysosomal acid glucosylceramidase (Homo sapiens) (P04062 whole entry, looked up): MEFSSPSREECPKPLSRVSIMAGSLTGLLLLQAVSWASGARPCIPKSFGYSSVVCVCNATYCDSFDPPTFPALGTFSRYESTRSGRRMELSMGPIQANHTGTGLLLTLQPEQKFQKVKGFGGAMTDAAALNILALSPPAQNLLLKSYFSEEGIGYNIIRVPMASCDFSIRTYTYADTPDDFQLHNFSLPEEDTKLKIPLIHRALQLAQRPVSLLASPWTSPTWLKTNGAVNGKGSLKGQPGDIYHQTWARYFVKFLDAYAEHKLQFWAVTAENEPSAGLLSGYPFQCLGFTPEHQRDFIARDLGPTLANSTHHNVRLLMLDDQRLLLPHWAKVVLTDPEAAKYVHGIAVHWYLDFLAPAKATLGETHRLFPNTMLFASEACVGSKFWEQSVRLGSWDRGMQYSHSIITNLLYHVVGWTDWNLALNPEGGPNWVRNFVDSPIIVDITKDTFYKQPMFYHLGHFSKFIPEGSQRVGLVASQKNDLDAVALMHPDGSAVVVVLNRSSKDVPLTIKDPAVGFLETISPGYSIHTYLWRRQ
Chain of Glucocorticoid receptor (Homo sapiens) (P04150 whole entry, looked up, the tested form may be a part): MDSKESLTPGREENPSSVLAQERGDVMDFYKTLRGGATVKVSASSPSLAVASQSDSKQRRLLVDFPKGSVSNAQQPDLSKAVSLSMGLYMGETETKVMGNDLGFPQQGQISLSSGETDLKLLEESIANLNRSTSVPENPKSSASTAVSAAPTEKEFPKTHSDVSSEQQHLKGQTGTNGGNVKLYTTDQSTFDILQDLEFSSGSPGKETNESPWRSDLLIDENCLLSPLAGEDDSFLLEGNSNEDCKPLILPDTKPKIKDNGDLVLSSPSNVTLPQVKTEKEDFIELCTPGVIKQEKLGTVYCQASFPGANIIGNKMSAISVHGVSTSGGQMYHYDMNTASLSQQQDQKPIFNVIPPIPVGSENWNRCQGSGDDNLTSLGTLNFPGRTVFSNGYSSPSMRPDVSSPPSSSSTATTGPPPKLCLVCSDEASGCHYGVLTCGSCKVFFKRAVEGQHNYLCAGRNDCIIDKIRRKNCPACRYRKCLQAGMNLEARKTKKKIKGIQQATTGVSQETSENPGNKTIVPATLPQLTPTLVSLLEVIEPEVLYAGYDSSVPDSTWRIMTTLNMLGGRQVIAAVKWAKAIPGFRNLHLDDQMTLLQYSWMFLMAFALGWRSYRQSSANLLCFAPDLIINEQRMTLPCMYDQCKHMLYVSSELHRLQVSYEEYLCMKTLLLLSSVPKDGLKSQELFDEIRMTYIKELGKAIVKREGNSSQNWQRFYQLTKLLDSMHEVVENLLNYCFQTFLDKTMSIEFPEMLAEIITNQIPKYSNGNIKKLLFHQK
Chain of 3',5'-cyclic-AMP phosphodiesterase 4B (Homo sapiens) (Q07343 whole entry, looked up): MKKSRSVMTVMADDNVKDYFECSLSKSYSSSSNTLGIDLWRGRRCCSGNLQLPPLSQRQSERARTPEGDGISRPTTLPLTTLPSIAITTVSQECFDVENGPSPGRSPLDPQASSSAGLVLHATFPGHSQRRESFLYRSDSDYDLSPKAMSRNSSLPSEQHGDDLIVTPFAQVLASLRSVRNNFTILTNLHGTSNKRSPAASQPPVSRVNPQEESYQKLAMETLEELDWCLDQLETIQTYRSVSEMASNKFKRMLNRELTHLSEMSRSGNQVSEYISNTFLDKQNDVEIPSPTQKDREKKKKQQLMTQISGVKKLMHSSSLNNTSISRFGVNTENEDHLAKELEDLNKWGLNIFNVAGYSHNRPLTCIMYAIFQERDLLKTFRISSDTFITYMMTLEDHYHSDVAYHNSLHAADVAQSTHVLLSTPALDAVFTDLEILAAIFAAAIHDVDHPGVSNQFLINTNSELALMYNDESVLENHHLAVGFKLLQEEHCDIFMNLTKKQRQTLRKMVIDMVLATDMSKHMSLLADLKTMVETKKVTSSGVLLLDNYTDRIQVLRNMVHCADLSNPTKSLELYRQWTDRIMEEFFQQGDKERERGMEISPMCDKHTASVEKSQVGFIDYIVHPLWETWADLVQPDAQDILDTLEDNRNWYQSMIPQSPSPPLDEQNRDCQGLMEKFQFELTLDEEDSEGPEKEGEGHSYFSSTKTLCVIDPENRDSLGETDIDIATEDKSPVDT
Chain of Cytochrome P450 1A2 (Homo sapiens) (P05177 whole entry, looked up): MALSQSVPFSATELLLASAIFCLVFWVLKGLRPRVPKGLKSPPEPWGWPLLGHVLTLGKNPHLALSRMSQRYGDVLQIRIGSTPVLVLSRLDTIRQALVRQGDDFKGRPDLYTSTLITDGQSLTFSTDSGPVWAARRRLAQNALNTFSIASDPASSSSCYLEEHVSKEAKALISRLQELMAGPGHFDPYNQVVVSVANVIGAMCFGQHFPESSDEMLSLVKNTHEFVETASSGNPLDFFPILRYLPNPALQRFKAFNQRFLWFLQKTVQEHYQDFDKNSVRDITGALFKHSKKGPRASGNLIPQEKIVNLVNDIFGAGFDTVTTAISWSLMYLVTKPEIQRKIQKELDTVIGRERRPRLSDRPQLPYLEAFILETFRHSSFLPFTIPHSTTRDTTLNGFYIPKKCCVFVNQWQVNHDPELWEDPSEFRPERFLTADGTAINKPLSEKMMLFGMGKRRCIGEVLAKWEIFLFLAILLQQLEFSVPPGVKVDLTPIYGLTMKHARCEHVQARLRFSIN
Chain of Cytochrome P450 2D6 (Homo sapiens) (P10635 whole entry, looked up): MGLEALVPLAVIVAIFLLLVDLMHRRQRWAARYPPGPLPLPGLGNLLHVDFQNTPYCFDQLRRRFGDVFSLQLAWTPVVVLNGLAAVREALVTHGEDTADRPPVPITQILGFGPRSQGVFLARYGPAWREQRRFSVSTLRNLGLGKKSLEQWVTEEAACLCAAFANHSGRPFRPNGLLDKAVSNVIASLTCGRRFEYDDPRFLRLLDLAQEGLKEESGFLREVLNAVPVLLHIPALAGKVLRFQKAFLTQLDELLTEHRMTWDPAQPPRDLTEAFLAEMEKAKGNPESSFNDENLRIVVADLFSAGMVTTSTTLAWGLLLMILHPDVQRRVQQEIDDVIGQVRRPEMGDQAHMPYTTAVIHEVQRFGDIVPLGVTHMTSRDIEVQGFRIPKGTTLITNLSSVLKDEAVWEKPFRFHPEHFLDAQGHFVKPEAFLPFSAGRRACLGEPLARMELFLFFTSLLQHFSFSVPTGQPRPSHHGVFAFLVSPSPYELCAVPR
Chain of Cytochrome P450 2C19 (Homo sapiens) (P33261 whole entry, looked up): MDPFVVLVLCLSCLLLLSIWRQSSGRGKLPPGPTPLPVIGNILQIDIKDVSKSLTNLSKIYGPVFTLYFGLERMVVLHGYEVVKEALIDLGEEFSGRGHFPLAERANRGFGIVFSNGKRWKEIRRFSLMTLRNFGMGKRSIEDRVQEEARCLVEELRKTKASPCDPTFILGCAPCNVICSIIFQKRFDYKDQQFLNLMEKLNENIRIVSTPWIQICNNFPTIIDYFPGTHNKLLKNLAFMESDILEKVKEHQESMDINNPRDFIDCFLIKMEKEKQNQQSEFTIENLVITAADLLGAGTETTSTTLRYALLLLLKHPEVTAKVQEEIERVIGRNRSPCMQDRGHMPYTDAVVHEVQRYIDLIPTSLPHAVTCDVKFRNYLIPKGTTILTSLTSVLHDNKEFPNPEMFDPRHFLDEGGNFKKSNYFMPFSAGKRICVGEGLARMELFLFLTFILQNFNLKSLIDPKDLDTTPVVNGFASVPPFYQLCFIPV

c1cncc(CNc2ncn[nH]2)c1
inactive: Potency [1] > 11.4 µM | activity change, negative = inhibition [2] 12.7% | Potency [3] | activity change, negative = inhibition [4] 15.3% | activity, negative = inhibition [5] -1.59% | Potency [6] > 46 µM | Potency [7] > 9.22 µM | Potency [8] | Potency [9] | Potency [10]

COc1ccc2cc(C(=O)CCC(=O)O)ccc2c1
active: Potency [3] 0.794 µM | Potency [10] 2 µM
inactive: Potency [1] > 11.4 µM | activity change, negative = inhibition [2] 1.75% | activity change, negative = inhibition [4] 19.6% | activity, negative = inhibition [5] 6.44% | Potency [6] > 46 µM | Potency [7] > 9.22 µM | Potency [8] | Potency [9]

CC[C@@H]1CC(=O)N(SC[C@H](N)C(=O)O)C1=O
inactive: Potency [1] > 11.4 µM | activity change, negative = inhibition [2] 1.56% | Potency [3] | activity change, negative = inhibition [4] 12.4% | activity, negative = inhibition [5] 1.84% | Potency [6] > 46 µM | Potency [7] > 9.22 µM | Potency [8] | Potency [9] | Potency [10]

N=C(N)CCNC(=O)[C@@H]1CCC(N)=N1
inactive: Potency [1] > 11.4 µM | activity change, negative = inhibition [2] 4.22% | activity change, negative = inhibition [3] -3.4% [at 2.29 µM] | activity change, negative = inhibition [4] 3.47% | activity, negative = inhibition [5] 1.16% | Potency [6] > 46 µM | Potency [7] > 9.22 µM | Potency [8] | Potency [9] | Potency [10]

CC(CC(=O)O)(CC(=O)O)C(=O)O
inactive: Potency [1] > 11.4 µM | activity change, negative = inhibition [2] -0.949% | Potency [3] | activity change, negative = inhibition [4] 18.4% | activity, negative = inhibition [5] 9.05% | Potency [6] > 46 µM | Potency [7] > 9.22 µM | Potency [8] | Potency [9] | Potency [11] | Potency [10]

CN(Cc1cc(Cl)cc(Cl)c1O)Cc1c(O)ccc2ccccc12
active: Potency [3] 0.631 µM | Potency [11] 1.26 µM | Potency [10] 1.26 µM
inactive: Potency [1] > 11.4 µM | activity change, negative = inhibition [2] -8.51% | activity change, negative = inhibition [4] -4.41% | activity, negative = inhibition [5] -1.99% | Potency [6] > 46 µM | Potency [7] > 9.22 µM | Potency [8] | Potency [9]

C[C@@H]1O[C@@H](O)[C@@H](O)[C@H](O)[C@H]1O
inactive: Potency [1] > 11.4 µM | activity change, negative = inhibition [2] -1.53% | Potency [3] | activity change, negative = inhibition [4] 13.9% | activity, negative = inhibition [5] 6.79% | Potency [6] > 46 µM | Potency [7] > 9.22 µM | Potency [8] | Potency [9] | Potency [10]

CC(C)(C)c1ccc(O)c(CN(Cc2c(O)ccc3ccccc23)C2CCCCC2)c1
active: Potency [3] 3.98 µM | Potency [11] 0.794 µM | Potency [10] 2 µM
inactive: Potency [1] > 11.4 µM | activity change, negative = inhibition [2] -7.92% | activity change, negative = inhibition [4] -10.8% | activity, negative = inhibition [5] -13.7% | Potency [6] > 46 µM | Potency [7] > 9.22 µM | Potency [8] | Potency [9]

N=c1ccn2c(n1)O[C@H]1[C@@H](OP(=O)(O)O)[C@H](CO)O[C@H]12
inactive: Potency [1] > 11.4 µM | activity change, negative = inhibition [2] 1.47% | activity change, negative = inhibition [3] -3.1% [at 2.29 µM] | activity change, negative = inhibition [4] 19.9% | activity, negative = inhibition [5] -1.19% | Potency [6] > 46 µM | Potency [7] > 9.22 µM | Potency [8] | Potency [9] | Potency [10]

CN1CCc2[nH]nc(-c3n[nH]c4c3CN(C)CC4)c2C1
inactive: Potency [1] > 11.4 µM | activity change, negative = inhibition [2] 3.96% | Potency [3] | activity change, negative = inhibition [4] 4.1% | activity, negative = inhibition [5] 2.92% | Potency [6] > 46 µM | Potency [7] > 9.22 µM | Potency [8] | Potency [9] | Potency [10]

O=C(O)CCCc1ccc2ccc3ccccc3c2c1
inactive: Potency [1] > 11.4 µM | activity change, negative = inhibition [2] -11.1% | activity change, negative = inhibition [4] -6.89% | activity, negative = inhibition [5] -2.84% | Potency [6] > 46 µM | Potency [7] > 9.22 µM | Potency [8] | Potency [9] | Potency [11] | Potency [10]
active: Potency [3] 2 µM

Cc1ccc(N(Cc2ccccc2)Cc2ccccc2)cc1
inactive: Potency [1] > 11.4 µM | activity change, negative = inhibition [2] 4.21% | activity change, negative = inhibition [3] -24.2% [at 2.29 µM] | activity change, negative = inhibition [4] -17.4% | activity, negative = inhibition [5] 3.16% | Potency [6] > 46 µM | Potency [7] > 9.22 µM | Potency [8] | Potency [9]
active: Potency [10] 2 µM

N#C[C@@H](N=Nc1ccccc1C(=O)O)C(N)=O
inactive: Potency [1] > 11.4 µM | activity change, negative = inhibition [2] 9.26% | Potency [3] | activity change, negative = inhibition [4] -8.71% | activity, negative = inhibition [5] -29.4% | Potency [6] > 46 µM | Potency [7] > 9.22 µM | Potency [8] | Potency [9] | Potency [10]

Cn1c(=O)c2[nH]c(CCCCc3nc4ccccc4[nH]3)nc2n(C)c1=O
inactive: Potency [1] > 11.4 µM | activity change, negative = inhibition [2] -12.7% | Potency [3] | activity change, negative = inhibition [4] 25% | activity, negative = inhibition [5] 5.57% | Potency [6] > 46 µM | Potency [7] > 9.22 µM | Potency [8] | Potency [9] | Potency [11] | Potency [10]
